Results on 40 molecules are retold here after PubChem BioAssay AID1650 (Southern Research Specialized Biocontainment Screening …, 2009).

Each structure is given as a SMILES string. Potency and affinity values are given separately. Calls of active or inactive are those of the source. Entries that show only a call come without a potency. The rule behind the calls is not given here.

The test in a line: mammalian cell viability reduction – secondary assay, cytotoxicity control for West Nile virus antiviral project, dose response (AID 1650). As to conditions: Mammalian host cell viability, cytotoxicity counter-screen; series mostly up to 10 µM.
Take `COc1cccc2sc3ccc(NCCC4CCCN4C)cc3c(=O)c12` (stereo not given): the call was inactive. Turning to `CN1CCN(CCNC(=O)c2ccc3nc(-c4ccc(F)cc4)c(-c4ccc(F)cc4)nc3c2)CC1`, the molecule was classed as inactive. `Cc1cc2nc(Sc3c([N+](=O)[O-])nc(C)n3Cc3ccccc3)[nH]c2cc1C`: the molecule was called inactive. As to `CCOC(=O)c1cc(-c2ccc(OC)cc2F)nc2c1c(C)nn2CCC#N`, the outcome was inactive. In the case of `Cn1c(=O)n(CCCOc2ccc(Br)cc2)c2ccccc21`, the call was inactive. With `O=C(COC(=O)CN1C(=O)c2ccccc2C1=O)Nc1ccc(S(=O)(=O)N2CCCC2)cc1`, the outcome was inactive. `CCc1cc(-c2[nH]ncc2-c2ccc(OC)cc2)c(O)cc1O`: the result was inactive. As for `CCN1CCN(CCCNC(=O)c2cc3c(s2)-c2ccccc2OC3)CC1`, the molecule was classed as inactive. `Cn1c(N/N=C/c2c[nH]c3ccccc23)nc2ccccc21`: the molecule was called inactive.

Consider `Cc1nc([N+](=O)[O-])c(Br)n1CC(=O)c1ccc(Cl)cc1`, for which the molecule was called inactive. With `CCN(CC)CCCNc1nc(-c2ccccc2)nc2ccccc12`, the result was inactive. To `COC(=O)c1ccc(NC(=O)CC2C(=O)N(C)C(=S)N2Cc2ccc(S(N)(=O)=O)cc2)cc1` (stereo not given) belongs “inactive”. As to `Cc1cccc(CN2CCC(CNC(=O)CSc3cc(=O)n(C)c4cc(Cl)ccc34)CC2)c1`, the molecule was classed as inactive. Turning to `CCCC12CN3CC(C)(CN(C1)C3c1ccc(OC(C)C)cc1)C2=O` (stereo not given), the molecule was classed as inactive.

Turning to `CCN(CC)CCNC(=O)c1ccc(NC(=O)c2cccc(S(=O)(=O)N3c4ccccc4CC3C)c2)cc1` (stereo not given), the outcome was inactive. Take `O=[N+]([O-])c1ccc(COc2ccc(-c3[nH]ncc3-c3ccc(Cl)cc3)c(O)c2)cc1`: the result was inactive. In the case of `Cc1ccc(OCC(=O)c2cc(C)c(C)cc2C)c([N+](=O)[O-])n1` it was “inactive”; in that of `COc1ccc(N=c2oc3ccc(OC)cc3cc2-c2nc3ccccc3[nH]2)cc1`, “inactive”; in that of `Cc1ccc(C)c(CN2C(=O)c3ccccc3S(=O)c3ccc(C(=O)NCCCN4CCCC4)cc32)c1` (stereo not given), “inactive”. With `CC(=O)OCCCNc1cc(Sc2ccc(C)cc2)c2nonc2c1[N+](=O)[O-]`, the molecule was called inactive. As for `N#Cc1ccc(-c2ccc(F)cc2)nc1Oc1ccc(Cl)c(Cl)c1`, the molecule was called inactive. Consider `Cc1cc(C)cc(SCc2noc(C(=O)NCCN(C)C)c2C(=O)NCCN(C)C)c1`, for which the molecule was called inactive. Consider `CCCCCCc1c(C)nc(-n2[nH]c(C)c(CCO)c2=O)[nH]c1=O`, for which the molecule was called inactive.

On to `Cc1cc(N2CCN(C)CC2)nc2ccc(NC(=S)NCc3cccs3)cc12`, for which the outcome was inactive.

In the case of `C=CCn1c(SCc2csc(-c3ccc(Cl)cc3)n2)nnc1-c1ccccc1OC`, the molecule was called inactive.

Regarding `COc1ccc(CNCCC(c2ccc(OC(C)C)cc2)c2ccccc2OC)cc1OC` (stereo not given), the call was inactive.

Take `Cc1cc(C)c(CSc2ncc(-c3ccc([N+](=O)[O-])cc3)[nH]2)c(C)c1`: the molecule was called inactive. `CCN(CC)CCCNC(=O)c1sc2nc(-c3ccc(F)cc3)cn2c1C`: the molecule was called inactive. For the molecule `CCCCN(CC)CCNC(=S)Nc1ccc2nc(N3CCN(C)CC3)cc(C)c2c1`, the call was inactive. To `Cc1cccc(C)c1Nc1nc2ccccc2o1` belongs “inactive”; to `CCN1CCN(C(=S)Nc2ccc3nc(N4CCN(CC)CC4)cc(C)c3c2)CC1`, “inactive”; to `CC(/C=N/Nc1nc(N2CCCCC2)nc(N2CCCCC2)n1)=C\c1ccccc1`, “inactive”. `CC12CC3(C)CC(C)(C1)CC(C(=O)NCC(=O)O)(C2)C3`: the molecule was classed as inactive. Take `COc1ccc(C(=O)CSc2nnc(-c3ccc(S(=O)(=O)N4CCOCC4)cc3)o2)cc1`: the call was inactive. To `CN(C)CCCNC(=S)N1CCN(c2nc(-c3ccccc3)cs2)CC1` belongs “inactive”.

In the case of `FC(F)(F)c1nnc(-c2ccccc2)nc1Sc1ccc(Cl)cc1`, the call was inactive. In the case of `O=C(CSc1nc2ccccc2c(=O)n1-c1ccc(F)cc1F)Nc1ccc2c(c1)CCC2`, the result was inactive.

Consider `Cc1ccc(S(=O)(=O)N2CCCC2C(=O)Oc2ccccc2)cc1` (stereo not given), for which the molecule was classed as inactive. In the case of `CCN(CC)CCCNc1oc(-c2cccc(Cl)c2)nc1C#N` it was “inactive”; in that of `COc1cc(-c2cc3nc(C)c(C)c(=O)n3[nH]2)cc(OC)c1OC`, “inactive”.
